Data published in PubChem BioAssay AID1159580 (chemical genetic matrix, 2015).
Out of some 5,500 compounds screened, about 2,000 (36%) were called active. About 18% were inconclusive and are not listed. Cut-off read from the data, not from the text of the source: active = normalized growth mostly below about 0.91 (no sharp cut-off); inconclusive = no clear call, values can overlap the other calls; inactive = mostly above about 0.92. This is one part of the list.

Test: chemical genetic growth profiling, strain panel (AID 1159580);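 note: tested at 20 µM; growth read once vehicle control cultures reached saturation at 30 °C; 1 = growth at the plate median or of vehicle wells; lower values mean less growth of the strain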
Conditions: growth OD

Measured: normalized growth

CC(=O)NCCCCCC(=O)O
inactive: S. cerevisiae deletion strains, locus YJL187C, strain SWE1, active compounds read low 1.01 | S. cerevisiae deletion strains, locus YJR043C, strain POL32, active compounds read low 1.01 | S. cerevisiae deletion strains, locus YJR075W, strain HOC1, active compounds read low 1.02 | S. cerevisiae deletion strains, locus YKL009W, strain mrt4, active compounds read low 0.997 | S. cerevisiae deletion strains, locus YKL068W, active compounds read low 0.994 | S. cerevisiae deletion strains, locus YKL085W, strain MDH1 (second series), active compounds read low 0.989 | S. cerevisiae deletion strains, locus YKL085W, strain MDH1, active compounds read low 0.989 | S. cerevisiae deletion strains, locus YKL160W, strain elf1, active compounds read low 1.03 | S. cerevisiae deletion strains, locus YKL190W, strain CNB1, active compounds read low 1.01 | S. cerevisiae deletion strains, locus YKR001C, strain vps1, active compounds read low 1.01 | S. cerevisiae deletion strains, locus YKR026C, strain gcn3, active compounds read low 0.963 | S. cerevisiae deletion strains, locus YKR091W, strain srl3, active compounds read low 0.985 | S. cerevisiae deletion strains, locus YLL001W, strain dnm1, active compounds read low 1.01 | S. cerevisiae deletion strains, locus YLL026W, active compounds read low 1.01 | S. cerevisiae deletion strains, locus YLL041C, strain sdh2, active compounds read low 0.994 | S. cerevisiae deletion strains, locus YLR027C, strain aat2, active compounds read low 1.02 | S. cerevisiae deletion strains, locus YLR039C, strain RIC1, active compounds read low 1.04 | S. cerevisiae deletion strains, locus YLR058C, strain SHM2, active compounds read low 1.02 | S. cerevisiae deletion strains, locus YLR102C, strain apc9, active compounds read low 0.989 | S. cerevisiae deletion strains, locus YLR221C, strain rsa3, active compounds read low 1 | S. cerevisiae deletion strains, locus YLR258W, strain gsy2, active compounds read low 0.992 | S. cerevisiae deletion strains, locus YLR262C, strain YPT6 (second series), active compounds read low 1.02 | S. cerevisiae deletion strains, locus YLR262C, strain YPT6, active compounds read low 1.07 | S. cerevisiae deletion strains, locus YLR268W, strain sec22, active compounds read low 0.996 | S. cerevisiae deletion strains, locus YLR320W, strain mms22, active compounds read low 1 | S. cerevisiae deletion strains, locus YLR330W, strain CHS5, active compounds read low 1.01 | S. cerevisiae deletion strains, locus YLR342W, strain FKS1 (second series), active compounds read low 1 | S. cerevisiae deletion strains, locus YLR342W, strain FKS1, active compounds read low 0.982 | S. cerevisiae deletion strains, locus YLR357W, strain rsc2, active compounds read low 1.01 | S. cerevisiae deletion strains, locus YLR370C, strain arc18, active compounds read low 0.991 | S. cerevisiae deletion strains, locus YLR371W, strain rom2, active compounds read low 0.983 | S. cerevisiae deletion strains, locus YLR384C, strain iki3, active compounds read low 0.983 | S. cerevisiae deletion strains, locus YLR418C, strain cdc73, active compounds read low 0.963 | S. cerevisiae deletion strains, locus YML016C, strain PPZ1, active compounds read low 1.01 | S. cerevisiae deletion strains, locus YML032C, strain rad52, active compounds read low 0.986 | S. cerevisiae deletion strains, locus YML120C, strain ndi1, active compounds read low 1.01 | S. cerevisiae deletion strains, locus YML124C, strain tub3, active compounds read low 0.989 | S. cerevisiae deletion strains, locus YMR058W, strain fet3, active compounds read low 0.981 | S. cerevisiae deletion strains, locus YMR078C, strain ctf18, active compounds read low 1 | S. cerevisiae deletion strains, locus YMR125W, strain sto1, active compounds read low 0.986 | S. cerevisiae deletion strains, locus YMR129W, active compounds read low 0.976 | S. cerevisiae deletion strains, locus YMR205C, strain PFK2, active compounds read low 0.968 | S. cerevisiae deletion strains, locus YMR223W, strain ubp8, active compounds read low 0.976 | S. cerevisiae deletion strains, locus YMR231W, strain pep5, active compounds read low 0.978 | S. cerevisiae deletion strains, locus YMR307W, strain GAS1, active compounds read low 1.01 | S. cerevisiae deletion strains, locus YNL067W, strain RPL9B, active compounds read low 1.02 | S. cerevisiae deletion strains, locus YNL071W, strain lat1, active compounds read low 0.989 | S. cerevisiae deletion strains, locus YNL209W, strain ssb2, active compounds read low 0.994 | S. cerevisiae deletion strains, locus YNL233W, strain BNI4, active compounds read low 1.03 | S. cerevisiae deletion strains, locus YNL248C, strain rpa49, active compounds read low 1.01 | S. cerevisiae deletion strains, locus YNL250W, strain rad50, active compounds read low 0.992 | S. cerevisiae deletion strains, locus YNL271C, strain bni1, active compounds read low 0.971 | S. cerevisiae deletion strains, locus YNL298W, strain CLA4, active compounds read low 0.986 | S. cerevisiae deletion strains, locus YNL307C, strain MCK1, active compounds read low 0.988 | S. cerevisiae deletion strains, locus YNL322C, strain KRE1 (second series), active compounds read low 0.995 | S. cerevisiae deletion strains, locus YNL322C, strain KRE1, active compounds read low 1.01 | S. cerevisiae deletion strains, locus YNR049C, strain mso1, active compounds read low 0.973 | S. cerevisiae deletion strains, locus YNR052C, strain pop2, active compounds read low 0.995 | S. cerevisiae deletion strains, locus YOL006C, strain TOP1, active compounds read low 1.09 | S. cerevisiae deletion strains, locus YOL012C, strain htz1 0.886 | S. cerevisiae deletion strains, locus YOL147C, strain pex11, active compounds read low 0.988 | S. cerevisiae deletion strains, locus YOR001W, strain rrp6, active compounds read low 1.04 | S. cerevisiae deletion strains, locus YOR061W, strain CKA2, active compounds read low 1.02 | S. cerevisiae deletion strains, locus YOR069W, strain VPS5, active compounds read low 1.01 | S. cerevisiae deletion strains, locus YOR070C, strain gyp1, active compounds read low 0.994 | S. cerevisiae deletion strains, locus YOR080W, strain dia2, active compounds read low 0.988 | S. cerevisiae deletion strains, locus YOR083W, strain WHI5, active compounds read low 1.06 | S. cerevisiae deletion strains, locus YOR106W, strain vam3, active compounds read low 1.01 | S. cerevisiae deletion strains, locus YOR136W, strain idh2, active compounds read low 0.985 | S. cerevisiae deletion strains, locus YOR144C, strain elg1, active compounds read low 0.978 | S. cerevisiae deletion strains, locus YOR184W, strain ser1, active compounds read low 0.982 | S. cerevisiae deletion strains, locus YOR265W, strain rbl2, active compounds read low 1.01 | S. cerevisiae deletion strains, locus YOR270C, strain vph1, active compounds read low 0.968 | S. cerevisiae deletion strains, locus YOR290C, strain snf2, active compounds read low 0.939 | S. cerevisiae deletion strains, locus YOR316C, strain cot1, active compounds read low 0.987 | S. cerevisiae deletion strains, locus YPL051W, strain arl3, active compounds read low 1.02 | S. cerevisiae deletion strains, locus YPL055C, strain LGE1, active compounds read low 1.07 | S. cerevisiae deletion strains, locus YPL078C, strain atp4, active compounds read low 1 | S. cerevisiae deletion strains, locus YPL106C, strain sse1, active compounds read low 0.977 | S. cerevisiae deletion strains, locus YPL240C, strain hsp82, active compounds read low 0.99 | S. cerevisiae deletion strains, locus YPR119W, strain clb2, active compounds read low 0.993 | S. cerevisiae deletion strains, locus YPR141C, strain kar3, active compounds read low 0.989 | S. cerevisiae deletion strains, locus YPR163C, strain tif3, active compounds read low 0.98 | S. cerevisiae deletion strains, locus YPR167C, strain met16, active compounds read low 0.977 | S. cerevisiae deletion strains, strain wtn01, active compounds read low 0.976 | S. cerevisiae strains, strain wild type, active compounds read low 1.01
